# Assay results from PubChem BioAssay (NCI).
# About 83,000 compounds went through this panel and 20% of them were active in at least one assay; those are over-represented in the sample as a whole.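 Method: cells in 96-well plates; compound added at one concentration; 48 h incubation; percent growth measured; values under 10 scored active.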 Active and inactive are the calls of the source.
# Tested on: CAKI-1 renal
# Assay: NCI-60 one-dose screen, 48 h (100 = growth as untreated, 0 = no growth, -100 = all killed)
# Settings: 10 µM unless noted
row,Structure (SMILES),growth
1,OCCn1cc(-c2nc3ccc4[nH]ncc4c3c3c2CCCC3)cn1,1.75% (active)
2,O=C1Nc2cc(-c3ccc(NS(=O)(=O)c4ccc([N+](=O)[O-])cc4)cc3)ccc2/C1=C/c1ccc[nH]1,-17.4% (active)
3,O=C(Cn1c(-c2ccccc2)nc2ccccc21)N=Nc1c(O)[nH]c2ccc(Br)cc12,-8.86% (active)
4,Cc1nc2sccn2c1-c1nnc(SCc2ccccc2)o1,85.2% (inactive)
5,CCC1(OC(=O)c2ccccc2SSCCOC(=O)CCCCC2SCC3NC(=O)NC32)C(=O)OCc2c1cc1n(c2=O)Cc2cc3ccccc3nc2-1 (stereo not drawn),10.5% (inactive)
6,C=CC(=O)Nc1ccc(C(=O)/C=C/c2ccc(N(C)C)cc2)c(O)c1,-18.1% (active)
7,COc1ccc(C(=O)c2cc(C(C)=O)c3c(C)cc(C)cn23)cc1,38.6% (inactive)
8,Cc1ccc(S(=O)(=O)N(CCn2ccnc2[N+](=O)[O-])CCn2ccnc2[N+](=O)[O-])cc1,89.2% (inactive)
9,Cc1ccc(S(=O)(=O)Nc2ccc(-c3ccc4c(c3)NC(=O)/C4=C\c3ccc[nH]3)cc2)cc1,87.3% (inactive)
10,COc1ccc2c(c1)C(=O)N(C)C2C1c2c(cc3c(c2OC)OCO3)CCN1C (stereo not drawn),31.6% (inactive)
11,Cc1ccc(C2CC(c3ccc(NC(=O)Nc4ccccc4)cc3)=NN2c2ccc(S(N)(=O)=O)cc2)cc1 (stereo not drawn),-98.2% (active)
12,COC(=O)c1cc(C(=O)C(Br)Br)n2c1ccc1c3ccccc3ccc12,58.3% (inactive)
13,COc1ccc2c(c1)N=c1c-2cc2c(O)[nH]c(=S)n2c1=O,29.7% (inactive)
14,O=Cc1cncc(-c2ccc3ncnc(N4CCc5cc(F)c(Cl)cc54)c3c2)c1,12.5% (inactive)
15,CC1=C(C(=O)OC(C)C)C(c2ccc(O)cc2)NC(=O)N1 (stereo not drawn),95.3% (inactive)
16,COC(=O)CSC1=C(C)C(=O)C(OC)=C(OC)C1=O,77.4% (inactive)
17,O=C1Nc2ccccc2/C1=C/C(=O)c1cc2ccccc2oc1=O,75.5% (inactive)
18,COC(=O)c1ccc(-c2c(-c3ccccc3)c(F)c3oc(C(=O)OC)c(N)c3c2-c2ccccc2)cc1,81.1% (inactive)
19,COc1cc(-c2ccc3ncnc(N4CCc5ccc(Cl)cc54)c3c2)cnc1Cl,12.9% (inactive)

row,Structure (SMILES),growth
1,Oc1cncc(-c2ccc3ncnc(N4CCc5cc(F)c(Cl)cc54)c3c2)c1,41.5% (inactive)
2,Nc1cc(-c2c[nH]c3ccc(F)cc23)nc2cc(-c3c[nH]c4ccccc34)nn12,1.64% (active)
3,C/C(=N\Nc1ccc(S(N)(=O)=O)cc1)c1cnn(-c2cc(=O)[nH]c3ccc(Br)cc23)c1C,76.7% (inactive)
4,O=C(Cn1c(-c2ccccc2)nc2ccccc21)N=Nc1c(O)[nH]c2ccc(Cl)cc12,13% (inactive)
5,COC(=O)c1c(C(=O)OC)c2ccc3c4ccccc4ccc3n2c1C(=O)OC,107% (inactive)
6,COc1sc(/C=N/NC(=O)c2[nH]c3ccc(Br)cc3c2-c2ccccc2)cc1Br,15.2% (inactive)
7,O=C(NNC(=O)c1ccc(OCc2nc3ccc(Cl)cc3[nH]2)cc1)Nc1ccc(Cl)c(Cl)c1,91.8% (inactive)
8,COc1ccc(NC(=O)CSc2nnc(-c3ccc(-c4nc5ccc(Cl)cc5[nH]4)cc3)o2)cc1,8.1% (active)
9,O=C1Nc2ccc(F)cc2/C1=C/C(=O)c1cc2ccccc2oc1=O,88.8% (inactive)
10,Cn1cc(-c2cc(N)n3nc(-c4c[nH]c5ccccc45)cc3n2)c2ccccc21,-100% (active)
11,COc1nc(N)ncc1-c1ccc2ncnc(N3CCc4cc(F)c(Cl)cc43)c2c1,4.22% (active)
12,CN1CCN(C(=O)Oc2cc3c(c4ccccc24)[C@H](CCl)CN3C(=O)c2cc3cc(OCCCN4CCC4)ccc3[nH]2)[C@@H]2CSSC[C@H]21,1.34% (active)
13,COc1ccc2[nH]cc(-c3cc4nc(-c5cn(C)c6ncccc56)cc(N)n4n3)c2c1,-65.2% (active)
14,COc1ccc(N=Nc2c(N)nn3c(-c4ccc(OC)c(OC)c4)ccnc23)cc1,-60.2% (active)
15,Cc1ccc2nc(NC(=O)Nc3cccc(Cl)c3)sc2c1,90.7% (inactive)
16,COc1ccc(Nc2ncnc3sc4c(c23)CCN(Cc2ccccc2)C4)cc1,52% (inactive)
17,O=C1/C(=C/C=C/c2ccco2)SC(=S)N1CC(=S)C1C=CS(=O)(=O)C1 (stereo not drawn),107% (inactive)
18,CC1=C(C(=O)OCc2ccccc2)C(c2cccc3ccccc23)n2c(nc3ccccc32)N1 (stereo not drawn),30.5% (inactive)
19,CN(C)c1nc(NCCNS(=O)(=O)c2ccc(C(=O)/C=C/c3ccccc3)cc2)nc(N2CCOCC2)n1,68.5% (inactive)
